The whole screen tested about 5,500 compounds, of which about 2,000 (36%) were called active. Not shown: some 18% with an inconclusive outcome. Rule as the data show it: active = normalized growth mostly below about 0.91 (no sharp cut-off); inconclusive = no clear call, values can overlap the other calls; inactive = mostly above about 0.92. The list shows a part of the results.
Assay: chemical genetic growth profiling, strain panel (AID 1159580);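 also: tested at 20 µM; growth read once vehicle control cultures reached saturation at 30 °C; 1 = growth at the plate median or of vehicle wells; lower values mean less growth of the strain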
Details: growth OD

Measured: normalized growth

CC1(C)CC[C@]2(C)CC[C@]3(C)C(=CCC4[C@@]5(C)CC[C@H](O)C(C)(C)C5CC[C@]43C)C2C1 (some centres not stated)
inactive: S. cerevisiae deletion strains, locus YJL187C, strain SWE1, hits give low values 1 | S. cerevisiae deletion strains, locus YJR066W, strain TOR1, hits give low values 0.993 | S. cerevisiae deletion strains, locus YKL009W, strain mrt4, hits give low values 0.988 | S. cerevisiae deletion strains, locus YKL068W, hits give low values 0.985 | S. cerevisiae deletion strains, locus YKL085W, strain MDH1 (second series), hits give low values 0.999 | S. cerevisiae deletion strains, locus YKL085W, strain MDH1, hits give low values 0.999 | S. cerevisiae deletion strains, locus YKL160W, strain elf1, hits give low values 0.987 | S. cerevisiae deletion strains, locus YKL190W, strain CNB1, hits give low values 1 | S. cerevisiae deletion strains, locus YKR001C, strain vps1, hits give low values 0.999 | S. cerevisiae deletion strains, locus YKR026C, strain gcn3, hits give low values 0.989 | S. cerevisiae deletion strains, locus YKR091W, strain srl3, hits give low values 0.993 | S. cerevisiae deletion strains, locus YLL001W, strain dnm1, hits give low values 0.987 | S. cerevisiae deletion strains, locus YLL026W, hits give low values 0.984 | S. cerevisiae deletion strains, locus YLL041C, strain sdh2, hits give low values 1.01 | S. cerevisiae deletion strains, locus YLR027C, strain aat2, hits give low values 0.98 | S. cerevisiae deletion strains, locus YLR039C, strain RIC1, hits give low values 1.02 | S. cerevisiae deletion strains, locus YLR058C, strain SHM2, hits give low values 1.01 | S. cerevisiae deletion strains, locus YLR102C, strain apc9, hits give low values 1.01 | S. cerevisiae deletion strains, locus YLR113W, strain HOG1, hits give low values 0.977 | S. cerevisiae deletion strains, locus YLR221C, strain rsa3, hits give low values 0.987 | S. cerevisiae deletion strains, locus YLR258W, strain gsy2, hits give low values 1.01 | S. cerevisiae deletion strains, locus YLR262C, strain YPT6 (second series), hits give low values 1.01 | S. cerevisiae deletion strains, locus YLR268W, strain sec22, hits give low values 1.03 | S. cerevisiae deletion strains, locus YLR320W, strain mms22, hits give low values 0.994 | S. cerevisiae deletion strains, locus YLR342W, strain FKS1, hits give low values 0.996 | S. cerevisiae deletion strains, locus YLR357W, strain rsc2, hits give low values 0.971 | S. cerevisiae deletion strains, locus YLR370C, strain arc18, hits give low values 0.999 | S. cerevisiae deletion strains, locus YLR371W, strain rom2, hits give low values 0.973 | S. cerevisiae deletion strains, locus YLR384C, strain iki3, hits give low values 0.967 | S. cerevisiae deletion strains, locus YLR418C, strain cdc73, hits give low values 0.994 | S. cerevisiae deletion strains, locus YML016C, strain PPZ1, hits give low values 1.01 | S. cerevisiae deletion strains, locus YML032C, strain rad52, hits give low values 0.991 | S. cerevisiae deletion strains, locus YML120C, strain ndi1, hits give low values 0.979 | S. cerevisiae deletion strains, locus YML124C, strain tub3, hits give low values 0.984 | S. cerevisiae deletion strains, locus YMR058W, strain fet3, hits give low values 0.988 | S. cerevisiae deletion strains, locus YMR078C, strain ctf18, hits give low values 0.994 | S. cerevisiae deletion strains, locus YMR125W, strain sto1, hits give low values 0.994 | S. cerevisiae deletion strains, locus YMR129W, hits give low values 0.991 | S. cerevisiae deletion strains, locus YMR205C, strain PFK2, hits give low values 1.01 | S. cerevisiae deletion strains, locus YMR223W, strain ubp8, hits give low values 0.992 | S. cerevisiae deletion strains, locus YMR231W, strain pep5, hits give low values 0.997 | S. cerevisiae deletion strains, locus YMR263W, strain SAP30, hits give low values 0.979 | S. cerevisiae deletion strains, locus YMR307W, strain GAS1, hits give low values 1.06 | S. cerevisiae deletion strains, locus YNL067W, strain RPL9B, hits give low values 0.973 | S. cerevisiae deletion strains, locus YNL071W, strain lat1, hits give low values 0.997 | S. cerevisiae deletion strains, locus YNL153C, strain GIM3, hits give low values 0.973 | S. cerevisiae deletion strains, locus YNL183C, strain NPR1, hits give low values 0.984 | S. cerevisiae deletion strains, locus YNL209W, strain ssb2, hits give low values 0.975 | S. cerevisiae deletion strains, locus YNL233W, strain BNI4, hits give low values 1.01 | S. cerevisiae deletion strains, locus YNL248C, strain rpa49, hits give low values 0.985 | S. cerevisiae deletion strains, locus YNL250W, strain rad50, hits give low values 0.963 | S. cerevisiae deletion strains, locus YNL271C, strain bni1, hits give low values 0.978 | S. cerevisiae deletion strains, locus YNL298W, strain CLA4, hits give low values 0.991 | S. cerevisiae deletion strains, locus YNL307C, strain MCK1, hits give low values 1 | S. cerevisiae deletion strains, locus YNL322C, strain KRE1 (second series), hits give low values 0.965 | S. cerevisiae deletion strains, locus YNR049C, strain mso1, hits give low values 0.987 | S. cerevisiae deletion strains, locus YNR052C, strain pop2, hits give low values 0.968 | S. cerevisiae deletion strains, locus YOL006C, strain TOP1, hits give low values 1.14 | S. cerevisiae deletion strains, locus YOL012C, strain htz1 1.39 | S. cerevisiae deletion strains, locus YOL147C, strain pex11, hits give low values 0.98 | S. cerevisiae deletion strains, locus YOR001W, strain rrp6, hits give low values 1 | S. cerevisiae deletion strains, locus YOR061W, strain CKA2, hits give low values 1.01 | S. cerevisiae deletion strains, locus YOR069W, strain VPS5, hits give low values 1.01 | S. cerevisiae deletion strains, locus YOR070C, strain gyp1, hits give low values 0.991 | S. cerevisiae deletion strains, locus YOR080W, strain dia2, hits give low values 0.998 | S. cerevisiae deletion strains, locus YOR083W, strain WHI5, hits give low values 1 | S. cerevisiae deletion strains, locus YOR106W, strain vam3, hits give low values 0.993 | S. cerevisiae deletion strains, locus YOR136W, strain idh2, hits give low values 0.994 | S. cerevisiae deletion strains, locus YOR144C, strain elg1, hits give low values 0.994 | S. cerevisiae deletion strains, locus YOR184W, strain ser1, hits give low values 1.02 | S. cerevisiae deletion strains, locus YOR231W, strain MKK1, hits give low values 1.01 | S. cerevisiae deletion strains, locus YOR265W, strain rbl2, hits give low values 0.996 | S. cerevisiae deletion strains, locus YOR270C, strain vph1, hits give low values 1.05 | S. cerevisiae deletion strains, locus YOR290C, strain snf2, hits give low values 0.989 | S. cerevisiae deletion strains, locus YOR316C, strain cot1, hits give low values 0.993 | S. cerevisiae deletion strains, locus YPL051W, strain arl3, hits give low values 1 | S. cerevisiae deletion strains, locus YPL078C, strain atp4, hits give low values 1.01 | S. cerevisiae deletion strains, locus YPL106C, strain sse1, hits give low values 0.961 | S. cerevisiae deletion strains, locus YPL240C, strain hsp82, hits give low values 0.988 | S. cerevisiae deletion strains, locus YPL241C, strain CIN2, hits give low values 0.992 | S. cerevisiae deletion strains, locus YPL256C, strain CLN2, hits give low values 1.03 | S. cerevisiae deletion strains, locus YPR119W, strain clb2, hits give low values 0.984 | S. cerevisiae deletion strains, locus YPR141C, strain kar3, hits give low values 0.971 | S. cerevisiae deletion strains, locus YPR163C, strain tif3, hits give low values 1 | S. cerevisiae deletion strains, locus YPR167C, strain met16, hits give low values 0.982 | S. cerevisiae deletion strains, strain wtn01, hits give low values 1.01 | S. cerevisiae strains, strain wild type, hits give low values 1.02

Source: PubChem BioAssay AID1159580 (chemical genetic matrix, 2015)
